From PubChem BioAssay (NCI)
The panel holds about 83,000 compounds, 20% with a hit somewhere; the sample as a whole holds those more often.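 Values shown are percent growth following 48 h exposure of cells in 96-well plates to a single concentration of compound; below 10 was considered active.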 A number with no mark means an inactive call. Activity calls are given as the source filed them.

Key:
Experiment in all cases: NCI-60 one-dose screen, 48 h (100 = growth as untreated, 0 = no growth, -100 = all killed)
Details in all cases: 10 µM unless noted
[1] = test system: SR leukemia
[2] = test system: RPMI-8226 leukemia
[3] = test system: OVCAR-8 ovarian
[4] = test system: OVCAR-4 ovarian
[5] = test system: SK-OV-3 ovarian
[6] = test system: IGROV1 ovarian
[7] = test system: OVCAR-3 ovarian
[8] = test system: HS 578T breast
[9] = test system: NCI/ADR-RES ovarian
[10] = test system: T-47D breast
[11] = test system: BT-549 breast
[12] = test system: MDA-MB-435 melanoma
[13] = test system: SW-620 colon
[14] = test system: MCF7 breast
[15] = test system: HCT-116 colon
[16] = test system: HCC-2998 colon
[17] = test system: KM12 colon
[18] = test system: OVCAR-5 ovarian

SMILES	growth [1]	growth [2] [%]	growth [3] [%]	growth [4] [%]	growth [5] [%]	growth [6] [%]	growth [7] [%]	growth [8]	growth [9]	growth [10] [%]	growth [11] [%]	growth [12]	growth [13]	growth [14] [%]	growth [15] [%]	growth [16] [%]	growth [17] [%]	growth [18] [%]
CN(C)c1ccc(/C=N/Nc2nc(N/N=C/c3ccc(N(C)C)cc3)nc(N3CCOCC3)n2)cc1	-13.1% (active)	35	99	104	110	94.6	109	97.6%	99.8%	94.7	106	104%	83.8%	54.8	35.7	103	104	–
COc1cc(-c2nc(SCc3ccc(C)cc3)[nH]c(=O)c2C#N)ccc1OCc1ccccc1	125%	105	101	–	108	116	–	107%	103%	109	156	98.2%	107%	94.5	112	117	102	105
COc1ccc(C(=O)c2c(N)c(C#N)cn2-c2cccc(OC)c2)cc1	27%	22.1	34.2	63.1	–	32	30.3	11%	9.32% (active)	16	41.9	-37.3% (active)	9.11% (active)	17.5	16.8	56.1	23.7	56.9
N/C(=N\c1nc2ccc([N+](=O)[O-])cc2s1)C(Cl)(Cl)Cl	57.7%	38.9	73.5	–	82.6	65.1	47.4	79.9%	73.4%	30.7	93.3	83.6%	70.5%	40	53.9	–	37.6	84.1
C/C(=C(/C)C1CC1CCN(C(=O)c1ccccn1)S(=O)(=O)c1ccc(C)cc1)C1CCCCC1 (configuration not stated)	105%	92.2	96.8	–	101	103	108	102%	81.9%	78.5	120	98.2%	103%	74.7	90.1	97.4	98.6	93.1
CC(C)(C)OC(=O)N1CCN(S(=O)(=O)/N=C2\NC(=O)NC2=C(Cl)Cl)CC1	23.6%	84.7	100	100	–	84	104	72.9%	99%	75.3	101	103%	34.3%	79.7	98	75	107	101
O=[N+]([O-])c1ccc(-c2nnc(SCc3ccc(O)c4ncccc34)n2-c2ccccc2)cc1	40.6%	17.8	17.9	50.6	30.6	30.6	30.5	5.1% (active)	69%	24.1	20	14%	18.6%	11.4	12.4	41.9	19.2	–
O=C1c2cc(Br)ccc2-n2c1nc1cc(Br)ccc1c2=O	65.8%	75.8	78.3	–	–	59.8	47.3	96.1%	84.2%	79.7	124	-85.6% (active)	68%	59.3	81.8	108	–	90.8
